# PubChem BioAssay (NCATS)
# Where “and” joins values, the source holds several entries; their conditions need not be identical. Equal entries are not always repeated. Inconclusive results are not listed. A call without a number means that no potency is given here. Unmarked numbers belong to inactive results. Calls of active or inactive are those of the source. Unless noted, calls follow the shape of the dose curve; as a rule, active = well fitted curve in the direction sought with a large enough effect; inconclusive = small, poorly fitted or top-dose-only effect, or another doubt; inactive = no such curve, though single readings can be large; an effect the other way counts as inactive or inconclusive.
# What was measured:
# [1] = Primary qHTS for small molecule stabilizers of the endoplasmic reticulum resident proteome: Secreted ER Calcium Modulated Protein (SERCaMP) assay (AID 1508630)
# How it was run: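 The SH-SY5Y reporter protocol was run at 3 concentrations up to 38.3 uM (primary) or 11 concentrations (follow-up): 16 h compound, 100 nM thapsigargin for 4 h, then extracellular luciferase luminescence.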
# [2] = A High-Content qHTS Against Drug Library for the Identification of Small Molecules that Inhibit DYT1 Early Onset Primary Dystonia-Associated Cell Pathology (AID 1645839; calls by dose curve; also: potency is read from the fitted curve at half-maximal effect)
# How it was run: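 Cells were seeded and left for 24 h, then dosed with compound alongside tetracycline induction of mutant EGFP-TorsinA. They were incubated for 48 h, fixed in 4% paraformaldehyde, permeabilized and imaged for mislocalization (%pathology) and cell count.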
# [3] = molecular target: Cytochrome P450 2D6 (Homo sapiens) (UniProt P10635); assay: Cytochrome P450 family 2 subfamily D member 6 (CYP2D6) small molecule antagonists: luciferase biochemical (cell-free) qHTS assay (AID 1645840; active = well fitted curve in the direction sought with a large enough effect in the repeat runs; an effect the other way counts as inactive or inconclusive; also: nearly all actives have a fitted effect of over 55% in size; also: potency is read from the fitted curve at half-maximal effect)
# How it was run: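 P450-Glo CYP2D6 system: proluciferin substrate converted by enzyme to luciferin, read by luminescence proportional to activity. Enzyme-substrate mix with compound 10 min at room temperature, then NADPH regeneration 1 h before detection reagent.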
# [4] = Counterscreen qHTS for small molecule stabilizers of the endoplasmic reticulum resident proteome: GLuc-NoTag assay (AID 1508627); also: series mostly up to about 76 µM
# How it was run: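 Counterscreen line: SH-SY5Y-GLuc-NoTag. Seed, 5 h; compound, 19 h; thapsigargin 100 nM, 4 h; 37C/5% CO2. Readout: secreted GLuc luminescence, coelenterazine 0.07x final, no lysis.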
# [5] = Confirmatory qHTS for small molecule stabilizers of the endoplasmic reticulum resident proteome: Secreted ER Calcium Modulated Protein (SERCaMP) assay (AID 1508628); also: nearly all actives have a fitted effect of over 40% in size; also: potency is read from the fitted curve at half-maximal effect
# How it was run: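 Reporter secretion upon ER calcium depletion (100 nM thapsigargin, 4 h, 37C) is measured as medium luminescence with coelenterazine, after 16 h compound pretreatment of SH-SY5Y-GLuc-SERCaMP cells; primary at three concentrations up to 38.3 uM, follow-up at 11 (up to 76.6 uM).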
# Papain (Carica papaya) = Papain (Carica papaya) (UniProt P00784); assay: Primary qHTS assay for inhibitors of the protease papain (AID 1645873);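 also: papain turnover of Z-FR-AMC read as the AMC fluorescence gain over 10 min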; also: potency is read from the fitted curve at half-maximal effect
# [6] = Cell Viability qHTS for small molecule stabilizers of the endoplasmic reticulum resident proteome (AID 1508629); conditions: cell viability counter-screen, 100 nM thapsigargin for final 4 h;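 also: human SH-SY5Y neuroblastoma cells carrying the GLuc-SERCaMP reporter; compound exposure about 46 h in total before the viability read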
# [7] = molecular target: Cytochrome P450 2C9 (Homo sapiens) (UniProt P11712); assay: Cytochrome P450 family 2 subfamily C member 9 (CYP2C9) small molecule antagonists: luciferase biochemical (cell-free) qHTS assay (AID 1645842; active = well fitted curve in the direction sought with a large enough effect in the repeat runs; an effect the other way counts as inactive or inconclusive; also: nearly all actives have a fitted effect of over 55% in size; also: potency is read from the fitted curve at half-maximal effect)
# How it was run: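 P450-Glo CYP2C9 system: proluciferin substrate with enzyme in mix containing 0.4% BSA, 10 min at room temperature, then NADPH regeneration solution added and incubated 1 h at 37C. Detection reagent stopped reaction; luminescence read after 20 min as RLU.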
# [8] = molecular target: Cytochrome P450 3A4 (Homo sapiens) (UniProt P08684); assay: Cytochrome P450 family 3 subfamily A member 4 (CYP3A4) small molecule antagonists: luciferase qHTS assay (AID 1645841; active = well fitted curve in the direction sought with a large enough effect in the repeat runs; an effect the other way counts as inactive or inconclusive; also: nearly all actives have a fitted effect of over 45% in size)
# How it was run: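 P450-Glo CYP3A4 enzyme with proluciferin substrate preincubated 10 min with compound at room temperature, then NADPH regeneration 1 h. Luciferin detection reagent added for 20 min; luminescence recorded. Ketoconazole positive control.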
# [9] = molecular target: N-terminal Xaa-Pro-Lys N-methyltransferase 1 (Homo sapiens) (UniProt Q9BV86); assay: Confirmatory qHTS for Inhibitors of N-terminal methyltransferase 1 (NTMT1): MTaseGlo Assay (AID 1645874);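 also: luminescence from SAH made as NTMT1 methylates SPKRIA peptide using SAM; series mostly up to about 100 µM; nearly all actives have a fitted effect of over 65% in size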
# How it was run: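 Inhibition was derived from luminescence after SAH-to-ATP conversion, scaled between no-enzyme and DMSO wells, then fitted by 4-parameter Hill. Conditions: 125 nM NTMT1, 100 uM SAM, 1 uM SPKRIA, 30 min RT.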
# Papain (Carica papaya), sequence (P00784 whole entry, looked up): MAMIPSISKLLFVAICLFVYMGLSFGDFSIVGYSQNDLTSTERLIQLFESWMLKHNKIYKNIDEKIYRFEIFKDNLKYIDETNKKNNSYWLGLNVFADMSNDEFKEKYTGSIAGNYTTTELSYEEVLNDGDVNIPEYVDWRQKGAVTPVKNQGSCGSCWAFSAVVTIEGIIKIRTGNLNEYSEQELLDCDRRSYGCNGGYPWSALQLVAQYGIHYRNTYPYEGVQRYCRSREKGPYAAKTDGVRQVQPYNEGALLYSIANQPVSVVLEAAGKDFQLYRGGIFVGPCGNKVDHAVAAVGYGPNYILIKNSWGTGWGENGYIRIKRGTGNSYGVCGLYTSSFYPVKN
# Cytochrome P450 2C9 (Homo sapiens), sequence (P11712 whole entry, looked up): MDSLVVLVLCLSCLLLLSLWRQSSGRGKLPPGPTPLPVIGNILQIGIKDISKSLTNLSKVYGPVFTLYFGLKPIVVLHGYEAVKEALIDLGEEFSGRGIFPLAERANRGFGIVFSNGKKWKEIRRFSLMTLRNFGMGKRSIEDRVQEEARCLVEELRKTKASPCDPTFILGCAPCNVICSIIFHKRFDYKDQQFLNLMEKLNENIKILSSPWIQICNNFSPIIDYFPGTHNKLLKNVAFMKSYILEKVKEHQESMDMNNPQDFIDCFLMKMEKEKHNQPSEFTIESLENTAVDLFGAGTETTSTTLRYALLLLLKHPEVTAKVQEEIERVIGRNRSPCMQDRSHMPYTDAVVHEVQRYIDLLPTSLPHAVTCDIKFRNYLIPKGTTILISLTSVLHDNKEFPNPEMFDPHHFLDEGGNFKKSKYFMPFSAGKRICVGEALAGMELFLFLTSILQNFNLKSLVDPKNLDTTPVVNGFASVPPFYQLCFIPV
# Cytochrome P450 2D6 (Homo sapiens), sequence (P10635 whole entry, looked up): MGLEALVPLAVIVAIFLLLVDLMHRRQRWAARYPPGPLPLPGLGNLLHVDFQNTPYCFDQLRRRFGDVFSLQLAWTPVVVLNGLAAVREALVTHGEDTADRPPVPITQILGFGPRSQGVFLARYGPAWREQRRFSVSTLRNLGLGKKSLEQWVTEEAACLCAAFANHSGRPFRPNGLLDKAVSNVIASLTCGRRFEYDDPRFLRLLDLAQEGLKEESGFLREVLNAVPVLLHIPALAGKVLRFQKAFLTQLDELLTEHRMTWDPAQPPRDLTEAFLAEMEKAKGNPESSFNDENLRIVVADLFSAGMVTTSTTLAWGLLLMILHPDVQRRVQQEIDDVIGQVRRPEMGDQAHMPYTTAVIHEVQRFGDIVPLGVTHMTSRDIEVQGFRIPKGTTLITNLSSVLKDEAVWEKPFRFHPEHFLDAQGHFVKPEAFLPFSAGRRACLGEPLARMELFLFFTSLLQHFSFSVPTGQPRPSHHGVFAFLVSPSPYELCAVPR
# N-terminal Xaa-Pro-Lys N-methyltransferase 1 (Homo sapiens), sequence (Q9BV86 whole entry, looked up): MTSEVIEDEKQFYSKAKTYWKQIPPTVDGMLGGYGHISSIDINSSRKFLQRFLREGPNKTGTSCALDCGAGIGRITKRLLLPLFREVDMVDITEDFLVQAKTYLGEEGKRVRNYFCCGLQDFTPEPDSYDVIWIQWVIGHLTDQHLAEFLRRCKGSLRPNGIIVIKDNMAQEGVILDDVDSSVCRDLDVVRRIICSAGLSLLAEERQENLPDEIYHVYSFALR
# Cytochrome P450 3A4 (Homo sapiens), sequence (P08684 whole entry, looked up): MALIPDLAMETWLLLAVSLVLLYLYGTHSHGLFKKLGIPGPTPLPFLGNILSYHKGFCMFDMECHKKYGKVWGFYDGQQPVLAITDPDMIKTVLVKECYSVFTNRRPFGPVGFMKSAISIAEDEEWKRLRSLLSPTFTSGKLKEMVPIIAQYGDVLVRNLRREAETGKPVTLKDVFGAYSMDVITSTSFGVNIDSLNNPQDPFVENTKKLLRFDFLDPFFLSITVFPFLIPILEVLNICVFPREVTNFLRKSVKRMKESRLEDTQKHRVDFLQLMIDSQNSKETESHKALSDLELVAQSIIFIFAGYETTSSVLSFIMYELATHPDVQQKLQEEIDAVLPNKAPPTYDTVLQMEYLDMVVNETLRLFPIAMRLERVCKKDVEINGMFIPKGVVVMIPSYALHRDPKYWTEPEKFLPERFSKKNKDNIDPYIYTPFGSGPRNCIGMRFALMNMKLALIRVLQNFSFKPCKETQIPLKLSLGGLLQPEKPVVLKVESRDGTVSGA
compound,measurement,setting,value
CN(Cc1cnc2nc(N)nc(N)c2n1)c1ccc(C(=O)N[C@@H](CCC(=O)O)C(=O)O)cc1,Potency,[1],inactive
same,Potency,[2],inactive
same,Potency,[3],inactive
O=C(c1ccc(OCCN2CCCCC2)cc1)c1c(-c2ccc(O)cc2)sc2cc(O)ccc12,Potency,[4],inactive
same,Potency,[5],inactive
same,Potency,Papain (Carica papaya),inactive
CCOC(=O)Nc1ccc(NCc2ccc(F)cc2)nc1N,Potency,[1],inactive
same,Potency,[2],inactive
same,Potency,[3],3.09 µM (active)
NC12CC3CC(CC(C3)C1)C2,Potency,[4],inactive
same,Potency,[5],inactive
same,max response,[6],12.2% and 7.67%
same,Potency,[1],inactive
same,Potency,[2],inactive
same,Potency,Papain (Carica papaya),inactive
CN1CCC(=C2c3ccccc3C=Cc3ccccc32)CC1,Potency,[4],inactive
same,Potency,[5],20 µM (active) and 15.8 µM (active)
same,Potency,[3],2.19 µM (active)
same,Potency,[7],inactive
same,Potency,Papain (Carica papaya),inactive
CN(C)CCCN1c2ccccc2CCc2ccc(Cl)cc21,Potency,[5],inactive
same,max response,[6],-4.23%
same,Potency,[1],inactive
same,Potency,[7],inactive
same,Potency,Papain (Carica papaya),inactive
Cc1cn([C@H]2C[C@H](N=[N+]=[N-])[C@@H](CO)O2)c(=O)[nH]c1=O,Potency,[1],inactive
same,Potency,[2],inactive
same,Potency,[3],inactive
same,Potency,[7],inactive
O=C(c1ccc(F)cc1)C1CCN(CCn2c(=O)[nH]c3ccccc3c2=O)CC1,Potency,[4],inactive
same,Potency,[1],inactive
same,Potency,[2],inactive
same,Potency,Papain (Carica papaya),inactive
CCN1CCCC1CNC(=O)c1cc(S(=O)(=O)CC)c(N)cc1OC (centres undefined),outcome,[8],inactive
CCC1(C)CC(=O)NC1=O (centres undefined),outcome,[9],inactive
COc1ccccc1N1CCN(CC(O)COc2cccc3ccccc23)CC1 (centres undefined),Potency,[1],inactive
same,Potency,[3],0.436 µM (active)
same,Potency,Papain (Carica papaya),inactive
O=C1c2c(O)ccc(O)c2C(=O)c2c(NCCNCCO)ccc(NCCNCCO)c21,Potency,[1],inactive
same,Potency,[2],inactive
same,Potency,Papain (Carica papaya),inactive
O=C1Cc2cc(CCN3CCN(c4nsc5ccccc45)CC3)c(Cl)cc2N1,Potency,[1],inactive
same,Potency,[3],9.77 µM (active)
same,Potency,Papain (Carica papaya),3.55 µM (active)
COc1ccc2c(c1)c(CC(=O)O)c(C)n2C(=O)c1ccc(Cl)cc1,Potency,[1],inactive
same,Potency,[3],inactive
same,Potency,[7],11 µM (active)
same,Potency,Papain (Carica papaya),inactive
Nc1nc2c(ncn2COC(CO)CO)c(=O)[nH]1,Potency,[2],inactive
same,Potency,[3],inactive
same,Potency,[7],inactive
same,Potency,Papain (Carica papaya),inactive
CC1(CN2CCC(n3c(=O)[nH]c4ccccc43)CC2)OCc2ccccc2-n2cccc21 (centres undefined),Potency,[1],inactive
same,Potency,[3],1.38 µM (active)
same,Potency,[7],9.77 µM (active)
CC#C[C@]1(O)CC[C@H]2[C@@H]3CCC4=CC(=O)CCC4=C3[C@@H](c3ccc(N(C)C)cc3)C[C@@]21C,Potency,[1],inactive
same,Potency,[7],1.74 µM (active)
same,Potency,Papain (Carica papaya),inactive
Cn1cnc2c1c(=O)[nH]c(=O)n2C,Potency,[1],inactive
same,Potency,[2],inactive
same,Potency,Papain (Carica papaya),inactive
O=C(CCCN1CCC(O)(c2ccc(Cl)cc2)CC1)c1ccc(F)cc1,Potency,[7],inactive
same,Potency,Papain (Carica papaya),inactive
COc1nc(C)nc(Cl)c1NC1=NCCN1,Potency,[2],inactive
same,Potency,[3],inactive
same,Potency,[7],inactive
same,Potency,Papain (Carica papaya),inactive
CN(C)CCOC(c1ccccc1)c1ccccc1,Potency,[1],inactive
same,Potency,[2],inactive
same,Potency,Papain (Carica papaya),inactive
CCOC(=O)C(C)(C)Oc1ccc(Cl)cc1,Potency,[1],inactive
same,Potency,[2],inactive
same,Potency,Papain (Carica papaya),inactive
COc1ccccc1OCC(O)CN1CCN(CC(=O)Nc2c(C)cccc2C)CC1 (centres undefined),Potency,[1],inactive
same,Potency,[2],inactive
same,Potency,Papain (Carica papaya),inactive
Clc1ccccc1C(c1ccccc1)(c1ccccc1)n1ccnc1,Potency,[3],9.77 µM (active)
same,Potency,[7],0.977 µM (active)
same,Potency,Papain (Carica papaya),inactive
Cc1ccc(-c2cc(C(F)(F)F)nn2-c2ccc(S(N)(=O)=O)cc2)cc1,Potency,[1],inactive
same,Potency,[3],13.8 µM (active)
same,Potency,[7],12.3 µM (active)
same,Potency,Papain (Carica papaya),inactive
CN1CCN(CCCN2c3ccccc3Sc3ccc(Cl)cc32)CC1,Potency,[1],inactive
same,Potency,[3],0.155 µM (active)
same,Potency,[7],inactive
same,Potency,Papain (Carica papaya),inactive
CN(C)C(=N)N=C(N)N,Potency,[2],inactive
O=c1c(-c2ccc(O)cc2)coc2cc(O)cc(O)c12,Potency,[1],inactive
same,Potency,[2],inactive
same,Potency,[7],inactive
same,Potency,Papain (Carica papaya),inactive
CC(C)C(=O)Nc1ccc([N+](=O)[O-])c(C(F)(F)F)c1,Potency,[1],inactive
same,Potency,[2],inactive
same,Potency,Papain (Carica papaya),inactive
NC(=O)NO,Potency,[1],inactive
same,Potency,[2],inactive
same,Potency,Papain (Carica papaya),inactive
NCCS(=O)(=O)O,Potency,[1],inactive
same,Potency,[2],inactive
same,Potency,Papain (Carica papaya),inactive
COc1cc2nc(N3CCN(C(=O)c4ccco4)CC3)nc(N)c2cc1OC,Potency,[1],inactive
same,Potency,[3],inactive
same,Potency,[7],inactive
COc1cc2nc(N(C)CCCNC(=O)C3CCCO3)nc(N)c2cc1OC (centres undefined),Potency,[1],inactive
same,Potency,[7],inactive
same,Potency,Papain (Carica papaya),22.4 µM (active)
Cn1ccc2cc3c(cc21)CCN3C(=O)Nc1cccnc1,Potency,[1],inactive
same,Potency,[3],inactive
same,Potency,[7],inactive
same,Potency,Papain (Carica papaya),inactive
OCCN1CCN(CCCN2c3ccccc3Sc3ccc(C(F)(F)F)cc32)CC1,Potency,[1],inactive
same,Potency,Papain (Carica papaya),inactive
CN(CCOc1ccc(NS(C)(=O)=O)cc1)CCc1ccc(NS(C)(=O)=O)cc1,Potency,[1],inactive
same,Potency,[2],inactive
same,Potency,[7],inactive
same,Potency,Papain (Carica papaya),inactive
NCCc1cnc[nH]1,Potency,[1],inactive
same,Potency,[2],inactive
same,Potency,Papain (Carica papaya),inactive
CC(C(=O)O)c1cccc(C(=O)c2ccccc2)c1 (centres undefined),Potency,[2],inactive
same,Potency,[7],19.5 µM (active)
same,Potency,Papain (Carica papaya),inactive
CNCCCC12CCC(c3ccccc31)c1ccccc12,Potency,[1],inactive
same,Potency,[2],12.6 µM (active)
same,Potency,Papain (Carica papaya),inactive
CN(C)c1nc(N(C)C)nc(N(C)C)n1,Potency,[1],inactive
same,Potency,[2],inactive
same,Potency,Papain (Carica papaya),inactive
